Compound activity as filed in PubChem BioAssay.
PostGolgi yeast = growth inhibition of a yeast mutant, post-Golgi transport screen | post-Golgi transport phenotypic cell assay | inhibition, % at 10 µM | hit rate 0.9% among 98,000 | AID 739;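 note: yeast cells grown in 1536-well plates; yeast grown about 18 h at 30C before absorbance read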
CYP2C19 act = cytochrome P450 2C19 (human) activation; recombinant CYP2C19, luciferin-H EGE luminescence; stronger effect = higher value; 0 = fully inhibited enzyme, 1 = untreated enzyme; activation factor at 5 µM; 96,000 tested, under 10 active; AID 1025;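 active = activation factor of at least 2 at 5 µM in the primary screen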;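 note: 0 = wells with 2.5 mM tranylcypromine and 1 = vehicle-only wells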
PostGolgi ctrl = yeast control strain growth, post-Golgi counter-screen; efflux-deficient yeast background strain, growth absorbance A615, 16 h; inhibition, % at 10 µM; hit rate 5% among 98,000; AID 738
CYP2C9 inh = human CYP2C9 inhibition. P11712. CYP2C9 Supersomes, luciferin-H conversion, luminescence. inhibition, % at 5 µM. hit rate 20% among 96,000;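 active = blocking of liver enzyme CYP2C9 beyond about 50% at 5 µM, limit read from the data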
Target sequence (P11712 whole entry, looked up): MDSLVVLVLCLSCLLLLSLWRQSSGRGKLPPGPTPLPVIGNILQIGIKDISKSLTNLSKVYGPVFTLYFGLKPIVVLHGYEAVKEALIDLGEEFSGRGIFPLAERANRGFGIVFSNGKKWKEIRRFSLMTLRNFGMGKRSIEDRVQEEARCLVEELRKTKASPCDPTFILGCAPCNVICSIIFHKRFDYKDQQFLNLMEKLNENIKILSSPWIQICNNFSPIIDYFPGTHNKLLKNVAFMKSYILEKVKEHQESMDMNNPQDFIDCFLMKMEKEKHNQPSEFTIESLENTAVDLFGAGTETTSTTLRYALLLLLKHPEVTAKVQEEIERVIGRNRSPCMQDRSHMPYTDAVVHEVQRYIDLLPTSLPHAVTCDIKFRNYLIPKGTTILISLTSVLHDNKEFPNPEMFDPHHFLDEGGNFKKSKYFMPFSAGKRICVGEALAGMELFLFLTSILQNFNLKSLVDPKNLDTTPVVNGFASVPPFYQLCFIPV
CYP2C9 act = increases human cytochrome P450 2C9 activity; P11712; recombinant CYP2C9, luciferin-H conversion, luminescence; stronger effect = higher value; factor 1 = untreated enzyme, 0 = blocked; activation factor at 5 µM; hit rate 1.4% among 96,000;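 active = activation factor of 2 or more for CYP2C9 at a 5 µM dose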;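 note: 0 = sulfaphenazole-blocked wells and 1 = vehicle-only wells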
CYP2C19 inhib = inhibitors of human CYP2C19; P33261; CYP2C19 Supersomes, luciferin-H EGE luminescence, 30 min; inhibition, % at 5 µM; hit rate 21% among 96,000;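 active = CYP2C19 inhibition above a set limit at 5 µM in the primary screen, cut at about 50% in these data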;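 note: plate controls were negative control wells for no effect and 2.5 mM tranylcypromine positive control for full effect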
Active calls of the source: *. Rows were chosen to be rich in hits. Some 32% of all compounds tested hit in one or more screens of this group. Cut-off read from the data, not from the text of the source, unless noted: active = inhibition above about 30%; inactive = the rest.

For CC(C)NC(=O)c1ccccc1NC(=O)CS(=O)(=O)Cc1ccccc1 the results were PostGolgi yeast -2.1, CYP2C19 act 0.8, PostGolgi ctrl 1.7, CYP2C9 inh 80.4*, CYP2C9 act 0.2 and CYP2C19 inhib 17.1.
For CCCn1c(CNc2ccccc2O)nc2ccccc21 the results were PostGolgi yeast 11.9, CYP2C19 act 0.5, PostGolgi ctrl 11.2, CYP2C9 inh 27.9, CYP2C9 act 0.7 and CYP2C19 inhib 51.1*.
CCOc1cc(C2NC(=O)NC(C)=C2C(=O)NCc2ccccc2)c(Cl)cc1O (configuration not stated) was read as PostGolgi yeast 19.3, CYP2C19 act 0.9, PostGolgi ctrl 1.3, CYP2C9 inh 9.6, CYP2C9 act 0.9 and CYP2C19 inhib 8.7.
For CCOC(=O)N1CCC(N2Cc3cccc(C(=O)Nc4cc(F)ccc4F)c3C2=O)CC1 the results were PostGolgi yeast 7.4, CYP2C19 act 0.8, PostGolgi ctrl 3.7, CYP2C9 inh 78.2*, CYP2C9 act 0.2 and CYP2C19 inhib 20.8.
For CCn1c(NC(=O)c2ccco2)c(-c2ccccc2Cl)c(=O)c2ccccc21 the results were PostGolgi yeast -5.0, CYP2C19 act 1, PostGolgi ctrl 6.0, CYP2C9 inh 5.5, CYP2C9 act 0.9 and CYP2C19 inhib -1.3.
Screening Cc1cc2oc3c(c(=O)c2cc1C)C(c1cccc(Br)c1)N(Cc1ccco1)C3=O (configuration not stated) returned PostGolgi yeast -5.0, CYP2C19 act 0, PostGolgi ctrl -3.0, CYP2C9 inh 95.4*, CYP2C9 act 0 and CYP2C19 inhib 98.2*.
`O=C1CC(N2CCN(c3ccc(S(=O)(=O)N4CCOCC4)cc3)CC2)C(=O)N1Cc1ccccc1` (configuration not stated) gave PostGolgi yeast -0.5, CYP2C19 act 0.6, PostGolgi ctrl 2.3, CYP2C9 inh 39.3, CYP2C9 act 0.6 and CYP2C19 inhib 38.7.
Screening CCN(CC)c1ccc(C2C3CCCCC3(O)CCN2CC(=O)N2CCCCC2)cc1 (configuration not stated) returned PostGolgi yeast 0.8, CYP2C19 act 0.9, PostGolgi ctrl 4.2, CYP2C9 inh -9.9, CYP2C9 act 1.1 and CYP2C19 inhib 5.0.
Screening Cc1ccc([N+](=O)[O-])c2cccnc12 returned PostGolgi yeast -12.2, CYP2C19 act 0.8, PostGolgi ctrl -2.3, CYP2C9 inh -5.5, CYP2C9 act 1.1 and CYP2C19 inhib 19.2.
`Cc1cc(C(=O)O)c(CSCc2cc(C(=O)O)oc2C)o1` gave PostGolgi yeast -13.7, CYP2C19 act 0.8, PostGolgi ctrl 4.7, CYP2C9 inh -74.6, CYP2C9 act 1.7 and CYP2C19 inhib 22.3.
`O=C(NC1CCCCC1)C(c1ccc2ncccc2c1)N(Cc1ccc2c(c1)OCO2)C(=O)c1cccs1` (configuration not stated) gave PostGolgi yeast -1.0, CYP2C19 act 0.5, PostGolgi ctrl -7.0, CYP2C9 inh 54.3*, CYP2C9 act 0.5 and CYP2C19 inhib 47.3.
For Cc1ccc(C(C)C)c(OCCNS(C)(=O)=O)c1 the results were PostGolgi yeast -7.7, CYP2C19 act 0.9, PostGolgi ctrl 9.1, CYP2C9 inh 4.0, CYP2C9 act 1 and CYP2C19 inhib 7.3.
CCOC(=O)C1CCN(S(=O)(=O)c2cc(Br)cc3c2N(C(C)=O)C(C)C3)CC1 (configuration not stated) was read as PostGolgi yeast -6.1, CYP2C19 act 0.1, PostGolgi ctrl 0.0, CYP2C9 inh 78.9*, CYP2C9 act 0.2 and CYP2C19 inhib 93.3*.
Cc1ccccc1Nc1c(N)c(=O)oc2ccccc12 was read as PostGolgi yeast 2.0, CYP2C19 act 0, PostGolgi ctrl 18.7, CYP2C9 inh 64.9*, CYP2C9 act 0.4 and CYP2C19 inhib 95.6*.
Screening CCn1c(SCC(=O)NCc2ccco2)nnc1-c1c[nH]c2ccccc12 returned PostGolgi yeast 3.3, CYP2C19 act 0.8, PostGolgi ctrl -6.2, CYP2C9 inh 20.2, CYP2C9 act 0.8 and CYP2C19 inhib 19.6.
For CCOc1ccc(S(=O)(=O)NCCSCc2ccco2)cc1 the results were PostGolgi yeast 1.3, CYP2C19 act 0.6, PostGolgi ctrl 5.4, CYP2C9 inh -2.9, CYP2C9 act 1 and CYP2C19 inhib 42.2.
For COc1cccc(C2CC(c3cccs3)=NN2C(=S)Nc2ccccc2)c1OC (configuration not stated) the results were PostGolgi yeast -1.4, CYP2C19 act 0.8, PostGolgi ctrl 10.0, CYP2C9 inh 43.0, CYP2C9 act 0.6 and CYP2C19 inhib 23.6.
Screening CCN1C(=O)/C(=C\c2ccc3c(c2)OCO3)C(C(=O)OC)=C1C returned PostGolgi yeast 23.1, CYP2C19 act 0.8, PostGolgi ctrl -4.5, CYP2C9 inh 39.0, CYP2C9 act 0.6 and CYP2C19 inhib 15.1.
`Cc1ccc(S(=O)(=O)NCCc2ccccc2)cc1` gave PostGolgi yeast 7.2, CYP2C19 act 0, PostGolgi ctrl 8.1, CYP2C9 inh 64.9*, CYP2C9 act 0.4 and CYP2C19 inhib 96.5*.
For Cc1sc(-n2c(C)cc(/C=N/n3cnnc3)c2C)c(C#N)c1C the results were PostGolgi yeast 1.6, CYP2C19 act 0.1, PostGolgi ctrl 10.4, CYP2C9 inh 82.9*, CYP2C9 act 0.2 and CYP2C19 inhib 89.4*.
`CC1CN(CC(=O)Nc2cccc(C(=O)Nc3cccc(C(F)(F)F)c3)c2)CC(C)O1` (configuration not stated) gave PostGolgi yeast 3.0, CYP2C19 act 0.5, PostGolgi ctrl 3.0, CYP2C9 inh 77.2*, CYP2C9 act 0.2 and CYP2C19 inhib 54.2*.
Screening COC(=O)c1ccc(Cn2cnc3c(sc4nc(N5CCOCC5)c5c(c43)CCCC5)c2=O)o1 returned PostGolgi yeast 2.4, CYP2C19 act 0.8, PostGolgi ctrl 22.4, CYP2C9 inh 52.0*, CYP2C9 act 0.5 and CYP2C19 inhib 22.3.
CCn1ccc(C(=O)Oc2ccc(Cl)cc2)n1 was read as PostGolgi yeast -9.0, CYP2C19 act 0.7, PostGolgi ctrl 17.8, CYP2C9 inh 30.3, CYP2C9 act 0.7 and CYP2C19 inhib 30.5.
Screening O=C(CN1CCN(c2ccccc2)CC1)Nc1ccc(Oc2ccccc2)cc1 returned PostGolgi yeast 3.7, CYP2C19 act 1, PostGolgi ctrl 41.7*, CYP2C9 inh 16.8, CYP2C9 act 0.8 and CYP2C19 inhib 1.2.
O=C(c1cc2ccccc2o1)c1nc2c(n1O)CCCCC2 was read as PostGolgi yeast -6.5, CYP2C19 act 1.1, PostGolgi ctrl 15.6, CYP2C9 inh 21.3, CYP2C9 act 0.8 and CYP2C19 inhib -9.9.
O=C(O)Cn1nnc(-c2cccs2)n1 was read as PostGolgi yeast 9.9, CYP2C19 act 1, PostGolgi ctrl 3.9, CYP2C9 inh -2.3, CYP2C9 act 1 and CYP2C19 inhib -2.7.
CCCCn1c(=O)nc2n(-c3ccccc3)c3ccccc3cc-2c1=O was read as PostGolgi yeast -1.6, CYP2C19 act 0.9, PostGolgi ctrl 10.5, CYP2C9 inh 5.0, CYP2C9 act 0.9 and CYP2C19 inhib 14.8.
Cn1c(=O)c2c(nc(Oc3ccccn3)n2C)n(C)c1=O was read as CYP2C19 act 1.1, CYP2C9 inh -2.4, CYP2C9 act 1 and CYP2C19 inhib -7.2.
